Most compounds without a hit are left out; they make up all but 3.7% or so of the library.
IL-2 act – qHTS of IL-2 Activators; IL-2 activation reporter assay, cell-based qHTS; stimulated with anti-CD3/CD4/CD28 beads; in transgenic mouse T cells; activation, % (series mostly up to about 46 µM); 360,000 compounds, 0.065% hits; in the data active = activation above about 50%; inconclusive = mostly about 30% to 49%; note: 0% is about no effect
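Readout: EGFP and DsRed signals by fluorescent plate cytometry. Unstimulated transgenic mouse T cells received compound 60 min before antibody-bead stimulation, then incubated 18 h at 37 degrees C.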
ClpP mod – qHTS Assay for Activators of ClpP; Potency, µM (top dose mostly 57.5 µM), for inactives: at the highest dose activity change, negative = active; AID 651965, 2013; 340,000 compounds, 1.9% hits; purified B. subtilis ClpP, FRET peptide cleavage, 20 min; ATP-dependent Clp protease proteolytic subunit (Bacillus subtilis (strain 168)), P80244; active = well fitted falling curve with a large enough effect; inconclusive = small, poorly fitted or top-dose-only effect; inactive = no such curve, though single readings can be large or run the other way; note: potency is the fitted concentration of half-maximal effect; the source files actives as falling curves though it sought activators and does not explain the sign; nearly all actives have a fitted effect of over 65% in size
Target sequence (P80244 whole entry, looked up): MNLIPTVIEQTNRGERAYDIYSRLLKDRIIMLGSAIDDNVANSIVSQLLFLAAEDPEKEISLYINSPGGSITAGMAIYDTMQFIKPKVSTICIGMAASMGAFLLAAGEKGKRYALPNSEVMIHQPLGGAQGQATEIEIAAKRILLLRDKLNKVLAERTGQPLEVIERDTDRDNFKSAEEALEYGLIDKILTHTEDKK
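Buffer: 100 mM Tris/HCl pH8, 100 mM KCl, 0.05% low protease BSA, 2.5% glycerol, 0.01% Tween-20. ClpP 10 microg/mL final; 20 min RT; delta FRET normalized to ADEP and DMSO controls.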
miR-21 reporter – qHTS Assay for Modulators of miRNAs and/orActivators of miR-21; HeLa miR-21 FLuc reporter, luciferase, 48 h; Potency, µM (doses to about 38.3 µM), inactives show top-dose activity change, positive = activation, hits mostly activators; 340,000 tested, under 10 active;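 note: % of control where 0% means no effect; miR-21 action dims this reporter so a rising signal means less miR-21 action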
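HeLa miR-21-FLuc reporter line, endogenous miR-21; 2000 cells/well in DMEM/10% FBS; compound titration up to ~40uM final, 48 h, 37 degree Celsius; luciferase detection reagent, 15 min lysis, CCD luminescence.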
Nrf2 block – Nrf2 qHTS screen for inhibitors. A549 ARE-Fluc reporter, luciferase luminescence, 18-24 h. Potency, µM (titrated, usually from 46 µM), for the others: top-dose activity change, negative = inhibition, usual class: inhibitors. 360,000 compounds, 2.1% hits. AID 504444, 2011; note: potency is the fitted concentration of half-maximal effect; % is set by controls: 0 for no effect and ±100 for the full control effect; nearly all actives have a fitted effect of over 60% in size
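Nrf2 function is reported as luminescence of an ARE-controlled luciferase in A549 cells. Compounds were tested at several concentrations, and a CellTiter-Fluor read on the same wells flagged cytotoxicity.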
A549 viability – Nrf2 qHTS screen for inhibitors: counterscreen for cytotoxicity | Potency, µM (series often up to 46 µM), inactives show at the top dose activity change, negative = cytotoxicity, usual class: inhibitors | 390,000 compounds, 0.16% hits | A549 ARE-Fluc cells, CellTiter-Fluor viability, 18-24 h; note: potency is the fitted concentration of half-maximal effect; % is set by controls: 0 for no effect and ±100 for the full control effect
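Cytotoxicity counterscreen: CellTiter-Fluor fluorescence was measured in A549 ARE_Fluc cells after 18-24 h of compound exposure in a concentration series. The subsequent BugLite luminescent read reports ARE-luciferase activity.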
Nrf2 activator – qHTS of Nrf2 Activators. 410,000 compounds, 0.31% hits. AID 624171, 2012. AREc32 ARE-luciferase reporter (MCF7-derived line), luminescence, 24 h. Potency, µM (highest dose often 46.1 µM), for inactives: at the highest dose activation, hits mostly activators; note: potency is the fitted concentration of half-maximal effect; % of control where 0% means no effect; nearly all actives have a fitted effect of over 65% in size
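For detection, Steady-Glo was added and plates sat 30 min at RT; before that, AREc32_Fluc cells grown overnight in OPTI-MEM/5% FBS had been treated with 23 nL compound for 24 hr at 37 deg C.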
The depositor's hits bear a star; ? = inconclusive; · = no result shown; [ ] = another dose, or the depositor's remark. Unless noted, calls come from the whole dose curve; as a rule, active = well fitted curve in the direction sought with a large enough effect; inconclusive = small, poorly fitted or top-dose-only effect, or another doubt; inactive = no such curve, though single readings can be large; an effect the other way counts as inactive or inconclusive.

SMILES | IL-2 act | ClpP mod | miR-21 reporter | Nrf2 block | A549 viability | Nrf2 activator
COc1ccc(-n2nnnc2S(=O)(=O)CC(=O)N2CCCCC2)cc1 | -4 | -1% | ? | 26µM* | ? | -4%
COc1cc2c(NC3CCN(C)CC3)nc(N3CCCN(C)CC3)nc2cc1OCCN(C)C | · | 4% | · | · | · | ·
CCOc1ccccc1-c1nn2c(Cc3ccccc3)nnc2s1 | 0 | 25µM* | -7% | ? | 7%[1.84 µM] | 3%
CCN(C(=O)COC(=O)CCCN1C(=O)c2cccc3cccc(c23)C1=O)C1CCS(=O)(=O)C1 (centres undefined) | 0 | 28µM* | · | -3% | -4% | -1%
COC(=O)C1=CN(c2cc(C)cc(C)c2)C=C(C(=O)OC)C1c1cccc(F)c1 | -3 | 4% | 0% | -19% | 11% | 0%
C=C1CSc2nc(=O)c3c(C)c(C)sc3n21 | 0 | 16µM* | -3% | 4% | 1% | 0%
Cc1[nH]c2ccccc2c1/C=C/c1c[nH]c2ccccc12 | · | -5% | · | · | · | ·
c1ccc(CCNc2nc(-c3ccccn3)nc3ccccc23)cc1 | -4 | · | ? | 10µM* | ? | 0%
COc1ccc(COc2ccsc2C(=O)Nc2ccc(Cl)cc2)cc1 | 0 | 69% | 0% | ? | ? | 8.9µM*
CN(C)c1ccc(-c2nn3c(-c4ccccc4Cl)nnc3s2)cc1 | 0 | 16µM* | 19% | -16% | -6% | 0%
CC(C)(C)c1ccc(OCC(=O)N/N=C/c2ccc(N3CCOCC3)cc2)cc1 | 3 | 35µM* | -2% | -21% | -2% | 0%
O=C(Nc1ccc(OCC(=O)N2CCOCC2)cc1)Nc1cccc(Cl)c1 | 0 | 11µM* | -15% | 2% | -12% | 0%
c1ccc(-c2cn(-c3ccccc3)c3[n+]2CCS3)cc1 | -1 | · | 22% | ? | -12% | -1%
CCc1nc(N2CCN(C(=O)c3ccco3)CC2)c(C#N)c2c1COC(C)(C)C2 | -3 | 3% | -1% | 15µM* | -10% | 0%
Cc1ccc2c(c1)c1c(n2C)-c2[nH]ncc2CC1 | -1 | 13µM* | -43% | -28% | -9% | 6%
CCC1=C(OC(=O)N(CC)CC)N2C(=O)OC(=NCc3ccccc3)[C@]2(C)[C@H]2C1=CC[C@H]1C(=O)NC(=O)[C@H]12 | 0 | -3% | 0% | 18µM* | -25% | 1%
O=c1c2sc3ccccc3c2n(Cc2ccccc2)c(=O)n1CCc1ccccc1 | · | -14% | -11% | 18% | 9% | 0%
N/C(=N\OC(=O)c1ccc(F)cc1)c1nonc1N | 0 | 1% | -22% | 13% | 11% | 3%
c1ccc(-c2nc(-c3ccncc3)no2)cc1 | 0 | -1% | -51% | ? | -11% | 11µM*
Cc1ccc(C(=O)OCc2nc3ccccc3s2)o1 | 0 | · | · | ? | 2% | 10µM*
O=S(=O)(c1ccc(Cl)cc1)N1CCN(c2ncnc3sccc23)CC1 | -5 | -13% | · | 21µM* | -6% | 3%
COC(=O)C(CCSC)NC(=O)Cn1ncc2c([nH]c3ccccc32)c1=O (centres undefined) | · | -24% | -4% | 15% | 0% | 0%
CNC(=O)c1cc2cc(OC)ccc2n1CCN(Cc1ccccc1)Cc1ccccc1 | -3 | 22µM* | 0% | · | -1% | 0%
Cc1cc(C)cc(NC(=O)c2cc(C)nc3ccccc23)c1 | 0 | 0% | -1% | ? | 2% | 0%
C/C(=N\Nc1nc(-c2ccccn2)nc2ccccc12)c1ccc(F)cc1 | 1 | 0% | 2% | -10% | 0% | -1%
SMILES | IL-2 act | ClpP mod | miR-21 reporter | Nrf2 block | A549 viability | Nrf2 activator
COc1cc(OC)c(NC(=O)CC(C)S(=O)(=O)c2ccc3c(c2)NC(=O)CO3)cc1Cl (centres undefined) | · | -2% | 4% | -11% | -4% | 4%
CC1(C)CC(=O)C=C(N2CCN(C3=CC(=O)CC(C)(C)C3)CC2)C1 | · | · | 2% | · | · | ·
CCCCCNC(=O)c1cccc(S(=O)(=O)N2CC3(C)CC2CC(C)(C)C3)c1 (centres undefined) | -1 | -1% | · | 26µM* | -17% | 0%
CCOc1ccc2[nH]c(=O)c(CN(Cc3ccco3)C(=O)c3cccc(F)c3)cc2c1 | 0 | 32µM* | -1% | -19% | -6% | 2%
O=C(C1CCC(CNc2nc(=S)[nH]c3ccccc23)CC1)N1CCN(c2ccccn2)CC1 (centres undefined) | -1 | -23% | -3% | 16µM* | ? | 0%
Cn1c(/C=C/c2ccccc2)nc2ccccc2c1=O | -5 | 2% | -28% | ? | 1% | 11µM*
COc1ccccc1OCCSc1nc2ccccc2n1CCC(=O)O | 0 | 0% | -7% | -4% | 5% | 0%
O=C(Cc1ccccc1)Nc1ccc2oc(-c3cccnc3)nc2c1 | 1 | 28µM* | -15% | -3% | -14% | 1%
N#C/C(=C\c1ccc(O)cc1)c1nc2ccccc2o1 | 57* | · | -38% | 9% | 0% | 12%
O=C(N/N=C/C(Cl)=C/c1ccccc1)c1cnccn1 | 0 | 1% | -36% | ? | -3% | 11µM*
CCCCOC(=O)c1ccc(NC(=O)Cn2nnc3sc4c(c3c2=O)CCCC4)cc1 | · | -4% | 15% | -8% | -3% | 0%
CC(C)=CCC/C(C)=C/CNC(=O)C[C@H]1C[C@H](C(=O)N2CCOCC2)[C@@]2(C)c3[nH]c4cc(CCC(=O)N(C)C)ccc4c3CCN2C1=O | -1 | -1% | · | 15µM* | -16% | 7%
CC(C)Oc1ccc(CNC(=O)c2cc3cccc4c3n2CC(C)S4)cc1 (centres undefined) | · | 32µM* | 11% | -23% | -3% | 0%
Cc1ccc(NC(=O)CN(C)S(=O)(=O)c2cccc3nsnc23)cc1C | -2 | 3% | -4% | -3% | 2% | 0%
CN(C)S(=O)(=O)c1cccc(C(=O)Nc2ccc(C(=O)Nc3cccc(S(N)(=O)=O)c3)cc2)c1 | 0 | · | · | -6% | 3% | 2%
COC(=O)c1ccc(C(=O)NC(=S)Nc2nc3c(s2)CCCC3)cc1 | 0 | 1% | -57% | 22% | 14% | 9%
Cc1ccc(CCNC(=O)CN2CCN(Cc3ccc(Cl)cc3)C2=O)cc1 | · | 0% | 7% | 14% | 2% | -1%
CC1=C(C(=O)Nc2cccc(F)c2)C2(CCCCCC2)OC1=O | · | -2% | 5% | 21% | -3% | 3%

Compound activity (PubChem BioAssay)
